# Measurements taken from PMC5540273 (PLoS ONE, 2017).
# Key:
# Conditions in all cases: concentration: 1 μM, replicates: in singlicate; n = 1
# MST2 = system: T1, MST2
# T1 construct: gene STK3
# MST3 = system: T2, MST3
# T2 construct: gene STK24
# MST4 = system: MST4
# MTOR = system: MTOR
# MUSK = system: MUSK
# MYLK2 = system: MYLK2
# MYLK4 = system: MYLK4
# MYLK = system: MYLK
# MYO3A = system: MYO3A
# MYO3B = system: MYO3B
# NDR1 = system: T3, NDR1
# T3 construct: gene STK38
# NDR2 = system: NDR2
# NEK10 = system: NEK10
# NEK11 = system: NEK11
# NEK1 = system: NEK1
# NEK2 = system: NEK2
# NEK3 = system: NEK3
# NEK4 = system: NEK4
# NEK5 = system: NEK5
# NEK6 = system: NEK6
# 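Further: KINOMEscan kinase panel screen.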
SMILES,%Inh (MST2),%Inh (MST3),%Inh (MST4),%Inh (MTOR),%Inh (MUSK),%Inh (MYLK2),%Inh (MYLK4),%Inh (MYLK),%Inh (MYO3A),%Inh (MYO3B),%Inh (NDR1),%Inh (NDR2),%Inh (NEK10),%Inh (NEK11),%Inh (NEK1),%Inh (NEK2),%Inh (NEK3),%Inh (NEK4),%Inh (NEK5),%Inh (NEK6)
Cl.O=C(Nc1cccc(-c2nn3ncccc3c2-c2ccnc(Nc3cccnc3)n2)c1)c1c(F)cccc1F [GSK312879],19%,0%,0%,15%,23%,13%,1%,2%,0%,0%,0%,0%,7%,0%,0%,14%,0%,23%,0%,0%
O=S(=O)(c1ccc(-c2ccnc3[nH]ccc23)cc1)N1CCCC1 [GSK846226],4%,14%,0%,12%,0%,3%,62%,22%,10%,0%,33%,38%,15%,0%,12%,16%,16%,0%,31%,0%
Cc1c(O)cccc1Nc1ccnc2ccc(C(F)(F)F)cc12.Cl [GW466413],0%,0%,0%,0%,0%,0%,0%,0%,0%,0%,0%,0%,16%,0%,0%,0%,0%,0%,0%,0%
Clc1cc(Cl)cc(Nc2ccnc(Nc3cc(Cl)cc(Cl)c3)n2)c1 [GSK175726],20%,9%,0%,18%,2%,11%,13%,21%,10%,3%,21%,11%,4%,8%,1%,4%,16%,0%,23%,0%
Cc1ccc(NC(=O)Nc2cc(C(C)(C)C)nn2-c2ccccc2)cc1 [GSK1014915],23%,5%,13%,30%,17%,9%,4%,11%,0%,0%,0%,0%,19%,0%,0%,12%,8%,10%,0%,0%
Cc1csc(-c2nc(Nc3ccncc3)c3ccccc3n2)n1 [GW869640],0%,11%,40%,74%,11%,5%,0%,26%,2%,36%,27%,25%,17%,9%,0%,0%,19%,28%,0%,4%
Nc1nc(-c2nccs2)c(-c2ccnc3ccccc23)s1 [GW693542],75%,0%,0%,15%,15%,11%,0%,11%,3%,0%,17%,30%,19%,12%,0%,0%,4%,0%,3%,0%
CS(=O)(=O)c1ccc(-c2nc3n(c2-c2ccncc2)CCC3)cc1 [SKF-105942],0%,0%,0%,0%,12%,0%,4%,17%,25%,77%,19%,0%,17%,0%,0%,15%,58%,22%,1%,0%
COc1ccccc1CNC(=O)c1cc(C(=O)c2ccccc2C)c[nH]1 [GSK364507],0%,0%,0%,13%,7%,6%,3%,19%,6%,2%,0%,0%,6%,0%,0%,0%,8%,14%,13%,17%
Cc1cc(NCC(c2ccccc2)c2ccccc2)nc(NCc2ccc(C(F)(F)F)cc2)n1 [GW497681],0%,3%,0%,1%,0%,0%,0%,15%,34%,0%,10%,16%,0%,0%,0%,0%,0%,0%,0%,0%
Cc1cccc(-c2nc(-c3ccc(S(C)(=O)=O)cc3)sc2-c2ccnc(NCCc3ccccc3)c2)c1,4%,0%,32%,0%,0%,14%,12%,0%,10%,0%,1%,0%,14%,0%,0%,0%,30%,0%,2%,0%
O=C1NC(=O)C(N2CCc3ccccc32)=C1c1ccccc1Cl [SB-373598],0%,0%,8%,15%,2%,22%,0%,8%,14%,9%,12%,0%,18%,0%,0%,1%,7%,15%,9%,0%
Cc1ccc(C(=O)Nc2ccc(Nc3ccnc4cc(-c5ccccn5)ccc34)cc2O)cc1.Cl [GW440146],0%,0%,0%,17%,14%,6%,0%,5%,11%,0%,6%,0%,0%,2%,0%,0%,0%,14%,0%,0%
Cc1ccc(NC(=O)Nc2cccc(Cl)c2)cc1-c1ccc(C(=O)Nc2ccncc2)cc1 [GSK1398468],0%,0%,0%,9%,5%,9%,13%,8%,100%,0%,25%,0%,3%,0%,0%,2%,16%,0%,20%,0%
